From PubChem BioAssay AID2314 (National Center for Advancing Translational Sciences (NCATS), 2010) come the findings set out here.

SMILES strings stand for the structures. Where “and” joins values, the source holds several entries; their conditions need not be identical. Equal values may be shown once. Screen size: about 300,000 compounds; about 37,000 (12%) were called active. What follows is part of a selection rich in actives, with near analogues and random picks from the rest. A number with no mark means an inactive call. Cut-off read from the data, not from the text of the source: active = max response mostly above about 13% (no sharp cut-off); inactive = mostly below about 14%.

The assay can be described thus: Cycloheximide Counterscreen for Small Molecule Inhibitors of Shiga Toxin. Note: read at 38.3 µM for the half of the compounds with a filed dose; 0% is about no effect. As to conditions: cell reporter, cycloheximide protein synthesis inhibition counterscreen; hits give high values.
Regarding `CCNC(=S)N(CCN(CC)CC)Cc1cc2cc3c(cc2[nH]c1=O)OCO3`, the max response is -2.69%.
In the case of `CCc1cc2c(=O)c(-c3ccc(F)cc3)c(C(F)(F)F)oc2cc1OCC(=O)O`, the max response is -0.895%.
On to `CN1CCN(/N=C/c2c[nH]c3ccccc23)CC1`, for which the max response is 0.776%.
In the case of `Cc1ccc2cc(/C=N/Nc3ccc(C(=O)O)cc3)c(Cl)nc2c1` it was 33.1% (active).
For the compound `CC(=O)c1c(C)[nH]c(C(=O)NCc2ccc(C)cc2)c1C`, the max response is 15.3%.
`Cn1c(=O)c2sccc2n(Cc2ccc(Br)cc2)c1=O`: the max response is -2.03%.
`CCC(C)(C)NC(=O)CN(C(=O)CCC(=O)Nc1nccs1)c1ccc2c(c1)OCO2`: the max response is -3.66%.
The figure for `O=C(Nc1ccncc1)c1ccc([N+](=O)[O-])cc1Cl` is -4.24%.
On to `COc1ccccc1-n1c(SCC(=O)Nc2cccc(C(=O)O)c2)nnc1-c1ccccc1O`, for which the max response is 0.473%.
In the case of `CC(C)(C)NC(=O)NC(=O)COC(=O)CCC1CCCCC1` it was -2.12%.
The figure for `Cc1nc2sc(C(=O)c3ccccc3)c(N)c2c2c1CCCC2` is 20.5% (active).
In the case of `N#Cc1ccc(S(=O)(=O)NCC(=O)OCC(=O)NCCc2ccccc2)cc1` it was 1.22%; in that of `COC(=O)c1sccc1NC(=O)CCC1CCCC1`, 11%; in that of `CC(C)c1ccc(NC(=O)NC2CCCCC2)cc1`, 44.1% (active).
In the case of `CCOc1c(CNCc2ccc(C(=O)O)cc2)cccc1OC`, the max response was -3.44%.
The figure for `COC(c1ccccc1)c1nnc(CCC(=O)N2CCN(CCOc3ccccc3)CC2)o1` (stereo not drawn) is -3.13%; for `CCOc1ccc(N(CC(=O)NCCOc2ccccc2OC)S(=O)(=O)c2ccccc2)cc1` it is 1.62%; for `NC(=O)C1=C[C@H](c2csc3ccccc23)C[C@H](OCc2ccc(CO)cc2)O1` it is 20.4% (active).
The figure for `COC(=O)c1c(C)oc2ccc(N(C(=O)Oc3ccccc3)S(=O)(=O)c3ccccc3)cc12` is -13.2%; for `COc1cccc(CN2CCN(Cc3ccc4cccc(F)c4n3)CC2CCO)c1` (stereo not drawn) it is -3.47%.
The figure for `CCC1CCc2c(sc(NC(C)=O)c2C#N)C1` (stereo not drawn) is 14.2% (active); for `CCN(CC)S(=O)(=O)c1ccc(N2CCN(C)CC2)c(NC(=O)Nc2ccccc2F)c1` it is -3.4%; for `Cc1ccc(OCC(=O)NCCCNC(=O)c2cccnc2)cc1C` it is -4.42%.
As to `COc1ccccc1N1CCN(C(=O)C(=O)N/N=C/c2ccccc2F)CC1`, the max response is -0.733%.
For `COc1ccc(C(CC(=O)N2CCN(c3ccccc3)CC2)c2c(O)cc(OC)cc2OC)cc1` (stereo not drawn), the max response is -2.39% and 0.819%.
Turning to `COc1ccc(OCc2ccc(-c3nc4ccccc4c(=O)n3N)o2)cc1`, the max response is 30.2% (active).
The figure for `O=C(CCc1nnc2ccc(NCc3ccco3)nn12)Nc1cc(F)ccc1F` is -2.19%; for `CCCOc1ccc(Cc2c(O)nc(SC)[nH]c2=O)cc1C` it is 1.31%.
For `CCOC(=O)/C(N=Nc1cc(C(=O)O)cc(C(=O)O)c1)=C(\O)CCl`, the max response is -1.38%.
Consider `COC(=O)c1sccc1NC(=O)c1ccc(Cl)cc1`, for which the max response was -0.926%.
Turning to `O=C(Nc1ccc(F)cc1)c1ccc(S(=O)(=O)NCc2cccnc2)cc1`, the max response is 13%.
For `CCCCCCCCCCCCC(NC(C)=O)(C(=O)OCC)C(=O)OCC`, the max response is -2.57%.
Consider `Cc1ccc(CNCc2ccc3c(c2)OCO3)c(C)c1`, for which the max response is 0.612%.
Take `COC1=C/C(=C/c2c(N)n3nc(CC(=O)N4CCOCC4)sc3nc2=O)C=CC1=O`: the max response was 21.2%.
With `N#Cc1c(-c2cccs2)nc(SCC(=O)c2ccc(Br)cc2)[nH]c1=O`, the max response was 2.73%.
On to `CCOc1ccccc1NC(=O)Cc1cccs1`, for which the max response was -3.39%.
In the case of `CN1C2CCC1CC(NC(=O)c1ccc([N+](=O)[O-])cc1)C2` (stereo not drawn) it was -3.99%; in that of `CC(C)n1c(=O)[nH]c2cc(C(=O)Nc3ccccc3)ccc21`, -2.19%; in that of `O=C(C/C(=N\NC(=O)c1ccccc1Br)C(F)(F)F)c1cccs1`, -1.94%.
The figure for `COC(=O)c1ccc(C(=O)NC2CC(C)(C)Cc3c2cnn3-c2ccc(F)cc2)nc1` (stereo not drawn) is 24.5% (active); for `CCCc1ccc(-c2c(C)sc(NC(=O)c3ccnn3C)c2C#N)cc1` it is -3.68%.
Consider `C=CCOc1nc2c(c(=O)n(C)c(=O)n2C)n1Cc1ccc(Cl)cc1Cl`, for which the max response was -2.08%.
The figure for `COc1ccc(NC(=O)C2COc3ccccc3O2)cc1` (stereo not drawn) is 41% (active).
In the case of `Cc1ccc(S(=O)(=O)NCc2cn3ccsc3n2)c(C)c1` it was 2.86%.
Consider `CC(=O)N1CCN(c2ccccc2NC(=S)NC(=O)c2cc3ccccc3o2)CC1`, for which the max response was -8.35%.
The figure for `O=C(Cc1ccccc1)NCc1ccc(F)cc1` is 42.5% (active).
With `Cc1ccc(C2(C(F)(F)F)N=C3Sc4cc(C)cc(C)c4N3C(=O)N2)cc1` (stereo not drawn), the max response is 18.6% (active).
With `CCCCSc1nnc2c(n1)OC=Nc1ccccc1-2`, the max response is 12.2%.
In the case of `O=C(NCc1ccc2c(c1)OCO2)c1cc2c(s1)CS(=O)(=O)C2`, the max response was -5.16%.
In the case of `O=C1Oc2ccccc2C(=O)/C1=C/c1ccccc1O` it was 12.4%.
Turning to `CC1=C(C(=O)OC(C)(C)C)C(c2ccc(Br)cc2)NC(=O)N1CCCC(=O)O` (stereo not drawn), the max response is -2.28%.
With `CCSCc1nc(N)nc(NCCc2ccccc2)n1`, the max response is 12.6%.
In the case of `O=C(CSc1cccc[n+]1[O-])c1ccc(-c2ccccc2)cc1` it was 44.8% (active); in that of `Cc1ccc(C(=O)NCCNS(=O)(=O)c2ccccc2)cc1`, -4.96%; in that of `COc1nc(NCc2ccc(Cl)cc2)nc(OC)n1`, 9.12%.
Consider `Cc1noc(C)c1C(=O)Nc1ccccn1`, for which the max response is 7.73%.
In the case of `Cc1cccc(N2CCN(c3ccc(C(N)=O)cc3[N+](=O)[O-])CC2)c1C` it was -1.03%.
Regarding `COc1ccccc1CN(C)C(=O)c1cc2ccccc2o1`, the max response was 7.81%.
With `Cc1cccc(CNS(=O)(=O)c2ccc(-c3cnc(C4CC4)o3)cc2)c1`, the max response is 18.8%.
The figure for `CCOc1ccc(CC(=O)NC2CCN(Cc3ccccc3)CC2)cc1` is 4.32%.
The figure for `O=C(Nc1cccc2cccnc12)C(F)(F)F` is -1.21%.
The figure for `COCCCNC(=S)NC(=O)c1ccccc1` is 36.8% (active).
Turning to `CCCCOC(=O)CCCc1ccc([N+](=O)[O-])cc1[N+](=O)[O-]`, the max response was -1.18%.
In the case of `COc1ccc(C(=O)Nc2ccccc2C(=O)N/N=C/c2ccccc2OC)cc1` it was 17.9%; in that of `Cc1cccc(-c2noc(CCC(=O)NC3CCCC3)n2)c1`, 2.28%.
The figure for `CC(=O)c1ccc(NC(=O)C(C)NCc2ccc(Cl)cc2)cc1` (stereo not drawn) is 32.7% (active); for `O=C(Nc1nonc1-c1ccc(Cl)cc1)c1ccco1` it is 7.55%.
In the case of `COc1cccc(CNC(=O)CCCC(=O)Nc2cccc([N+](=O)[O-])c2)c1` it was -3.22%; in that of `CCN(C(=O)COC(=O)c1ccc(COc2ccc3c(C)cc(=O)oc3c2)cc1)C1CCS(=O)(=O)C1` (stereo not drawn), 21.1% (active).
Take `CC1(c2ccc3ccccc3c2)NC(=O)NC1=O` (stereo not drawn): the max response is 1.06%.
Consider `CC(C)[C@H](NC(=O)N1CC(=O)Nc2ccccc21)C(=O)N[C@@H](Cc1c[nH]c2ccccc12)C(=O)O`, for which the max response was -2.21%.
The figure for `COc1cc(OC)c2c(c1C(CCN1CCCCC1)c1ccc(N(C)C)cc1)OC(=O)CC2c1ccc(N(C)C)cc1` (stereo not drawn) is -4.1%; for `Cc1cc(C)nc(NC(=O)/C=C/c2ccc(Cl)cc2)n1` it is 17.8% (active); for `CCC(=O)N(Cc1cc2cc(OC)ccc2[nH]c1=O)c1ccccc1C` it is -0.76%.
In the case of `O=C(NCc1ccccn1)c1cc(Br)ccc1Cl` it was 17.7%; in that of `CCN(CC)C(=O)N1CCN(C(=O)c2ccc(C)cn2)CC1`, 27.2% (active).
For the compound `Cc1ccc(NN=C2C(=O)OC(C)(C)OC2=O)c(C)c1`, the max response is 52% (active).
The figure for `COc1ccc(OC)c(C2C3=C(N=c4s/c(=C\c5cccc(O)c5)c(=O)n42)c2ccccc2CC3)c1` (stereo not drawn) is -1.53%.
Consider `COc1ccc(NC(=O)CCCC(=O)c2ccccc2)cc1`, for which the max response was 12%.
The figure for `CCn1cc(CCC(=O)NCc2ccc(F)cc2)c2ccccc21` is 5.51%.
The figure for `Cc1ccccc1C(=O)NC(=S)NC1CC1` is 19.1% (active); for `COCCNC(=O)c1ccc(Cn2c(SCC(=O)NCC3CCCO3)nc3ccc(Br)cc3c2=O)cc1` (stereo not drawn) it is -4.2%; for `O=C(/C=C/c1ccc(F)cc1)NC(=S)NNC(=O)c1cccnc1` it is -1.85%.
With `O=S(=O)(Cc1nnnn1-c1ccc(Br)cc1)c1ccc(F)cc1`, the max response is -2.53%.
Turning to `CC(OC(=O)c1ccc2ccccc2n1)C(=O)c1ccccc1` (stereo not drawn), the max response is 25.1% (active).
The figure for `C/C(CC(=O)N1CCN(C=O)CC1)=N\NC(=O)c1ccc(Br)cc1` is 7.55%; for `Cc1c(-c2nn(C)c(=O)c3ccccc23)oc2ccc(F)cc2c1=O` it is -8.42%; for `CC(NC(=O)c1ccccc1C(=O)O)c1ccc(-n2ccnc2)cc1` (stereo not drawn) it is -1.67%.
For `O=C(Cc1cccs1)NCc1cccc(C(F)(F)F)c1`, the max response is 36.1% (active).
For `CCOC(=O)CN(C)Cc1c[nH]c2ccccc12`, the max response is 0.657%.
Consider `CCOc1ccc(-n2c(SCC(=O)Nc3ccc(OC)cc3)nc3sc4c(c3c2=O)CCN(C)C4)cc1`, for which the max response is -3.77%.
The figure for `CC(=O)Nc1ccc(S(=O)(=O)NNC(=O)CCc2ccccc2)cc1` is 17.5%.
In the case of `O=C(CN1CCc2cc3c(cc2C1)OCCCO3)Nc1ccccc1`, the max response was 5.97%.
For `CN(C)c1ccc(-n2cccc2/C=N/n2cnnc2)cc1`, the max response is 36.3% (active).
In the case of `CC1CCN(C(=O)c2ccc(S(=O)(=O)Cc3cc(F)ccc3F)c([N+](=O)[O-])c2)CC1`, the max response is 0.662%.
With `O=C(CSc1nnc(-c2ccco2)n1CC1CCCO1)c1ccccc1` (stereo not drawn), the max response was 8.39%.
The figure for `Cc1nc(-c2ccccc2)sc1-c1nc(-c2ccccc2)ncc1S(=O)(=O)c1ccccc1` is 1.01%; for `Nc1nc(-c2sc3nc4c(cc3c2N)CCCC4)nc(N2CCOCC2)n1` it is 17.7% (active).
